Results published in PubChem BioAssay AID488857 (Sanford-Burnham Center for Chemical Genomics, 2010).
In all, about 1,400 compounds went through this assay and about 560 (40%) were called active.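 Rule for the calls: active = mean inhibition over duplicate tests at 10 µM above 50%; inactive = the rest.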 The set was probably picked from earlier hits. The list shows a part of the results.

Experiment: ASC/caspase-1 reporter retest in S. cerevisiae at one dose, specificity check for NALP1 project (AID 488857)
Conditions: S. cerevisiae ASC/Caspase-1, beta-galactosidase luminescence, 24 h; at 10 µM; hits give high values

SMILES | inhibition
N#Cc1cccc(N=Cc2c(O)ccc3ccccc23)c1 | 30.4% (inactive)
O=C(CSC1=NS(=O)(=O)c2ccccc21)Nc1ccccc1 | 43.5% (inactive)
CCCCCCCCCCCCCCCC[n+]1ccc(C(N)=O)cc1 | 80.4% (active)
COc1cc(CNC2CCCCCCC2)cc(Br)c1OCC#N | 32.9% (inactive)
C/C(=N\Nc1nc2c(s1)CCCC2)c1ccccc1 | 37.2% (inactive)
COc1ccc(Nc2ccnc(Nc3ccc(OC)cc3)n2)cc1 | 64.2% (active)
CC(C)C(NC(=O)CN1C(=O)c2ccccc2S1(=O)=O)C(C)C | 33.5% (inactive)
COCCNC(=O)c1ccc(C)c(S(=O)(=O)Nc2ccc(C)cc2)c1 | 27.9% (inactive)
COc1ccc(/C=N\NC(=O)c2cc(OCC(F)(F)F)ccc2OCC(F)(F)F)cc1 | 27.6% (inactive)
Cc1cccc(NCc2nc3ccccc3n2C)c1 | 74% (active)
COc1ccc(N2CCN(CC(=O)NC(=O)NCc3ccco3)CC2)cc1 | 33.3% (inactive)
Cc1nc(/N=C(\N)NC(=O)N2c3ccccc3Sc3ccccc32)nc2ccccc12 | 53.6% (active)
OC(COc1ccc2c(c1)CCC2)CN1CCN(c2ccccc2F)CC1 (stereo not drawn) | 78% (active)
CC1(O)N(Cc2ccccc2)C(=O)OC12CCCCC2 (stereo not drawn) | 45.9% (inactive)
CCCc1cc(C(=O)O)c2ccccc2n1 | 39.6% (inactive)
CCn1c(COc2ccccc2C)nnc1SCC(=O)N1CCN(c2ccccc2)CC1 | 40.5% (inactive)
O=C(O)c1cccnc1C(=O)N1CCc2c([nH]c3ccccc23)C1C(F)(F)F (stereo not drawn) | 18.5% (inactive)
O=C(COc1cccc2ccccc12)N1CCN(c2ccccc2)CC1 | 52% (active)
O=C(Nc1nc2ccccc2s1)C1c2ccccc2Oc2ccccc21 | 39.3% (inactive)
COc1ccccc1C(=O)Nc1ccc(OCc2nnc3c4ccccc4c(C)nn23)cc1 | 45.4% (inactive)
CCOC(=O)c1c(-c2ccccc2)nc2ccccn12 | 99.1% (active)

SMILES | inhibition
Cn1nc(-c2ccc(Cl)cc2)nc2c(=O)n(C)c(=O)nc1-2 | 97.8% (active)
COc1ccc2cc(C(C)c3nc4ccccc4c(=O)n3N)ccc2c1 (stereo not drawn) | 59.4% (active)
O=C(c1ccc2c(Cl)c3c(nc2c1)CCCC3)N1CCN(c2ccc(F)cc2)CC1 | 61.5% (active)
COC(=O)C(Cc1ccccc1)NC(=O)COc1ccc(C(C)(C)C)cc1 (stereo not drawn) | 34.1% (inactive)
Cc1ccccc1Cn1c(=N)n(CC(=O)c2ccc([N+](=O)[O-])cc2)c2ccccc21 | 53.6% (active)
O=C(O)CC1NC(=S)N(c2ccccc2)C1=O (stereo not drawn) | 31.6% (inactive)
Oc1oc(-c2ccccc2)nc1C=Nc1cccc2ccccc12 | 32.5% (inactive)
C/C(=N\N1CCN(c2ccc(Cl)cc2)CC1)c1ccco1 | 36.9% (inactive)
CCCCCCCCCCCCCCCCn1cc[n+](CC(C)=O)c1 | 80.2% (active)
Nc1ccc(C(=O)Nc2nc3ccccc3s2)cc1 | 75.4% (active)
CCOC(=O)C1CCCN(C2CC(=O)N(c3cccc(C(F)(F)F)c3)C2=O)C1 (stereo not drawn) | 42.8% (inactive)
CN(C)c1ccc(O)c2c1CC1CC3[C@@H](N(C)C)C(=O)C(C(N)=O)=C(O)[C@]3(O)C(=O)C1=C2O (stereo partly drawn) | 31.9% (inactive)
CCOC(=O)N1CCN(c2ccc(Cl)c(Cl)c2)CC1 | 68.9% (active)
CCCCn1cnc2c1c(=O)[nH]c(=O)n2CCCC | 7.55% (inactive)
CCCOc1ccccc1NC(=O)/C=C/C(N)=O | 58% (active)
CCc1cccc(OCCN2CCCC2)c1 | 41.1% (inactive)
CCOC(=O)/C(=N\Nc1ccc(Cl)cc1)c1csc(Nc2ccccc2)n1 | 31.7% (inactive)
COc1ccc(-c2nc(CCNC(=O)c3cccs3)cs2)cc1 | 54.7% (active)
O=C(c1cc(-c2ccc(O)cc2)on1)N1CCc2ccccc2C1 | 58.4% (active)
COC(=O)COc1ccc(S(=O)(=O)NCCC2=CCCCC2)cc1Cl | 40.1% (inactive)
CCN(CC)S(=O)(=O)c1ccc2[nH]c(=O)cc(C(=O)Nc3ccc(C)c(S(=O)(=O)N(CC)CC)c3)c2c1 | 25.1% (inactive)

SMILES | inhibition
CS(=O)(=O)n1nc(-c2ccc(Cl)cc2)nc1SCc1ccccc1 | 48% (inactive)
CCOc1ccccc1C(=O)OCC(=O)Nc1ccc(N2CCCCC2)cc1 | 67.3% (active)
CCCCCOc1ccc(Cn2ccnc2)cc1[N+](=O)[O-] | 64% (active)
OC(CNCCC1C=Nc2ccccc21)Cn1c2ccc(Cl)cc2c2cc(Cl)ccc21 (stereo not drawn) | 53.8% (active)
N#CCc1c(C#N)c(N)nc(N2CCN(Cc3ccc4c(c3)OCO4)CC2)c1C#N | 37.5% (inactive)
Cn1nnc(NC(=O)/C=C/c2ccco2)n1 | 45.4% (inactive)
COn1c2c(c3c4nonc4ccc31)CCCC2 | 31.4% (inactive)
COCCCN(CCCN)Cc1ccco1 | 74.1% (active)
CCn1ncc(C(=O)Nc2cccc(Cl)c2)c1C | 54.3% (active)
CCOC(=O)CNC(c1ccccc1)c1cc(Br)ccc1NC(=O)CCN1CCOCC1 (stereo not drawn) | 44.6% (inactive)
CCC(C(=O)NCc1ccco1)N(C(=O)CNS(=O)(=O)c1ccccc1)c1ccc(OC)cc1 (stereo not drawn) | 32.8% (inactive)
CS(=O)(=O)N1N=C(c2ccco2)CC1c1ccc(Cl)cc1 (stereo not drawn) | 27.9% (inactive)
CCOC(=O)c1c(NC2OC(=O)c3c2ccc(OC)c3OC)sc(C(=O)OC(C)(C)C)c1C (stereo not drawn) | 65.2% (active)
COCCCNCCOc1ccc(C(C)(C)c2ccccc2)cc1 | 64.7% (active)
Nc1nc(-c2ccc(Oc3ccccc3)cc2)cs1 | 99.7% (active)
CCOC(=O)c1ccc(N2C(=O)C=CC2=O)cc1 | 82.3% (active)
O=C(Oc1ccc(/C=N/NC(=O)c2ccccc2O)cc1)c1ccccc1 | 34.4% (inactive)
Cc1cccc(C)c1OCCNC(=O)CCC(=O)c1ccccc1 | 31.6% (inactive)
N#CC(C#N)=C(Nc1ccc(F)cc1)SCc1cccc(Br)c1 | 83.2% (active)
O=[N+]([O-])c1ccc(N2CCCCC2)cc1 | 39.5% (inactive)
COc1ccc(OC)c(S(=O)(=O)Nc2ccc(O)c3ccccc23)c1 | 28.8% (inactive)
